Rows were chosen to be rich in hits. Some 8.7% of all compounds tested hit in one or more screens of this group.
Pf growth 96h – P. falciparum growth inhibition at 96 hours; P. falciparum luciferase reporter growth, 96 h; Potency, µM (doses to about 28.7 µM), for the others: at the top dose activity change, negative = inhibition, usual class: inhibitors; hit rate 6.9% among 320,000; AID 504834
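Luminescence readout: decreased luciferase signal marks inhibited growth of reporter-expressing P. falciparum in infected red cells (2% hematocrit, 0.05% parasitemia final), exposed to compound two generations (96 h, 37 C, 5% CO2).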
Pf growth 48h – inhibits P. falciparum growth in the first generation, 48 h; hit rate 5.9% among 310,000; P. falciparum luciferase growth in erythrocytes, 48 h; Potency, µM (top dose mostly 28.7 µM), for the others: top-dose activity change, negative = inhibition, actives largely listed as inhibitors
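Luminescence readout; reporter = integrated firefly luciferase in P. falciparum. RBC culture at 2% hematocrit, 0.1% parasitemia final, 37 C/5% CO2; decreased signal taken as growth inhibition.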
VACV mCherry inh – inhibitors of vaccinia virus infection (mCherry reporter signal). Vaccinia virus mCherry reporter infection, fluorescence. hit rate 0.63% among 310,000. Potency, µM (top dose mostly 36.5 µM), for the others: at the highest dose activity change, negative = inhibition, most hits filed as inhibitors; calls by dose curve; tested in A549 cells; further: nearly all actives have a fitted effect of over 35% in size
AMA1-RON2 inh – disrupts binding of P. falciparum AMA1 to RON2. hit rate 0.2% among 360,000. Potency, µM (top dose mostly 58.2 µM), for the others: at the highest dose activity change, negative = inhibition, usual class: inhibitors. AlphaScreen AMA1-biotinylated RON2 peptide binding. AID 720542;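 further: 0% = vehicle wells and -100% = peptide control; nearly all actives have a fitted effect of over 45% in size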
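AMA1 (3D7) with his tag at 25 nM final met compounds first, then biotinylated RON2 peptide at 25 nM; detection used donor plus acceptor beads, 10 µg/mL apiece, read by AlphaScreen after 30 min at room temperature.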
Vaccinia Venus – vaccinia inhibition (Venus reporter) | Vaccinia virus Venus reporter expression, fluorescence | Potency, µM (doses to about 36.5 µM), for inactives: top-dose activity change, negative = inhibition, hits mostly inhibitors | hit rate 0.46% among 330,000 | AID 720580; calls by dose curve; tested in A549 cells; further: nearly all actives have a fitted effect of over 30% in size
Numbers without * were called inactive; i = inactive; ? = inconclusive; nt = no result shown; [ ] = another dose, or the depositor's remark. Unless noted, the call rests on the fitted dose curve; in most records, active means well fitted curve in the direction sought with a large enough effect; inconclusive means small, poorly fitted or top-dose-only effect, or another doubt; inactive means no such curve, though single readings can be large; an effect the other way counts as inactive or inconclusive. Unless noted, on the % scale 0 is the no-effect control and ±100 the full control effect; potency means the concentration at half of the fitted maximal effect.

SMILES | Pf growth 96h | Pf growth 48h | VACV mCherry inh | AMA1-RON2 inh | Vaccinia Venus
O=C(CSc1nnc(-c2cccs2)n1-c1ccccc1)N1CCOCC1 | nt | -9.7% | nt | -11.0% | nt
Cc1ccc2nc(-c3ccc(O)cc3)c(Nc3ccc4c(c3)OCCO4)n2c1 | ? | nt | -6.0% | -10.1% | -1.0%
O=C(N/N=C/c1ccccn1)c1cc(-c2ccc(Br)s2)[nH]n1 | 22.1% | ? | -28.5% | 76.1% | -29.1%
N#CC1=C(N)Oc2n[nH]c(-c3ccc(F)cc3)c2C1c1cccnc1 (stereo not drawn) | 5.86µM* | nt | -3.2% | 8.8% | -6.2%
COc1cc(-c2nc(Cn3nnc(C(=O)Nc4cc(C)cc(C)c4)c3C)c(C)o2)cc(OC)c1OC | nt | nt | ? | nt | -28.3%
CCN(CC)CCNC(=O)C(=O)Nc1ccc2c(c1)N(S(=O)(=O)c1cccs1)CCC2 | ? | 14.7µM* | ? | 3.7% | -24.1%
COc1ccc(NC(=O)CN(C)C(=O)c2cn(-c3ccccc3)nc2-c2ccc(F)cc2)cc1 | ? | 11.7µM* | nt | 42.6% | nt
COc1cc(=O)n2c(c1C(=O)NC(C)c1ccco1)CCN(Cc1ccccc1C(F)(F)F)CC2 (stereo not drawn) | nt | nt | -13.0% | nt | -6.5%
COc1cc(C(CCN2CCOCC2)c2c(OC)cc(OC)c3c(C)cc(=O)oc23)cc(OC)c1OC (stereo not drawn) | ? | 13.1µM* | -6.2% | -1.1% | -12.7%
O=C(Nc1cccc(/C=C/c2ccccn2)c1)c1ccc(-n2cncn2)c([N+](=O)[O-])c1 | 4.65µM* | 5.22µM* | 14.1µM* | -5.7% | ?
CCOc1ccc(CCNC(=O)Cn2nnc(-c3ccccc3)n2)cc1OCC | nt | nt | -6.3% | nt | -9.4%
Cc1ccc[n+](CC(=O)/C=C2\N(C)c3ccccc3C2(C)C)c1 | 0.37µM* | ? | ? | 5.6%[11.6 µM] | -27.0%
CCN1CCCC1CNC(=O)c1cc(OC)c(OC)c(OC)c1 (stereo not drawn) | -26.8% | nt | -11.3% | -3.0% | -6.0%
COc1ccnc(Oc2ccccc2)c1C(=O)N/C=N/OCc1ccccc1 | -2.4% | 8.1% | -13.7% | 5.9% | -11.5%
N#CC(c1cccc(Cl)c1)c1ccc2c(C(F)(F)F)cc(C(F)(F)F)nc2n1 (stereo not drawn) | ? | ? | nt | ? | 2.24µM*
CN(CCO)c1c2c(nc3cc(-c4cccc(F)c4)nn13)CCCC2 | ? | 80.7% | -10.2% | 9.5% | -25.9%
CCN1CCN(c2nnc(-n3cccc3C(=O)Nc3cccc(OC)c3)s2)CC1 | nt | nt | -10.4% | nt | -9.7%
O=[N+]([O-])c1ccc2c(c1)C=C/C2=C\c1ccccc1 | nt | nt | 17.5% | nt | -7.4%
O=C1C2C(c3ccccc3)CC=CC2[C@H](c2ccoc2)N1Cc1ccccc1 (stereo partly drawn) | ? | ? | -11.9% | -5.7% | -25.8%
CN(C)c1ccc(C2N3CC4(C)CN2CC(C)(C3)C4O)cc1 (stereo not drawn) | 4.65µM* | nt | 3.0% | 92.0% | -11.0%
CC/C(=N\NC(=O)c1nnn(-c2nonc2N)c1-c1ccc2c(c1)OCO2)c1ccccc1 | ? | ? | nt | 22.4% | nt
Cn1cccc1/C=C1\CCc2ccccc2C1=O | -7.2% | i | ? | 14.1µM* | -12.4%
COc1ccccc1N1CCN(CC(=O)Nc2ccc(S(=O)(=O)N3CCCCCC3)cc2)CC1 | ? | ? | nt | -1.9% | nt
O=C(NC1CCCC1)c1cn(C2CCN(Cc3cccc4cccnc34)CC2)nn1 | nt | nt | -1.9% | nt | -2.3%
Cc1ccc(CN(C(=O)CNC(=O)c2cccs2)C(C(=O)NCC2CCCO2)c2ccccc2)cc1 (stereo not drawn) | ? | ? | -19.4% | 14.4% | -22.1%
SMILES | Pf growth 96h | Pf growth 48h | VACV mCherry inh | AMA1-RON2 inh | Vaccinia Venus
O=C(CSc1nc2ncc(Br)cc2[nH]1)c1cccc([N+](=O)[O-])c1 | -64.1% | -18.9% | -12.5% | 9.1% | -7.8%
O=C(NCCCN1CCCC1=O)c1ccc(Cl)c(S(=O)(=O)N2CCCCC2)c1 | 5.22µM* | 8.28µM* | nt | 7.9% | nt
CCC(CC)c1nn2c(=O)cc(COc3ccc(NC(=O)c4ccccc4C)cc3)nc2s1 | nt | nt | ? | nt | -4.8%
CCc1ccc(OCC(=O)NC(NC(=S)Nc2ccc(Cl)cc2)C(Cl)(Cl)Cl)cc1 (stereo not drawn) | 13.1µM* | ? | -27.7% | 7.0% | ?
O=C(c1[nH]ncc1-c1cccc(Br)c1)C1CO1 (stereo not drawn) | ? | 14.7µM* | i | 14.6% | -15.4%
NC(=O)C1CCC(NC(=O)OCc2ccccc2)CC1 (stereo not drawn) | 6.57µM* | 34.1% | nt | 3.1% | ?
COc1cc(OC)c(NC(=O)NCCn2nnc3cc(S(=O)(=O)N(C)C)ccc32)cc1Cl | nt | nt | 8.7% | nt | 2.7%
Cc1ccc(S(=O)(=O)CCC(=O)Nc2nc(-c3cccnc3)cs2)cc1 | 24.2% | -1.2% | -14.2% | -1.0% | -16.0%
CCCCOc1ccc(S(=O)(=O)N2CCN(c3ccccc3OCC)CC2)cc1 | nt | nt | -14.3% | nt | 0.4%
Cc1c(C#N)c2ccccc2n1CC(=O)O | -28.8% | 4.9% | -9.9% | -15.8% | -2.3%
CN(CC(=O)Nc1ccc(S(=O)(=O)N2CCCC2)cc1)Cc1ccc(Cl)cc1 | 8.28µM* | ? | -31.5% | 5.4% | -20.9%
Cc1cc(C)c(O)c(-c2cc(C(=O)Nc3cccnc3)[nH]n2)c1 | 2.94µM* | 2.94µM* | ? | 66.7% | -21.7%
CCOc1ccccc1NC(=O)CN1C(=O)COc2ccc(S(=O)(=O)Nc3ccccc3)cc21 | nt | nt | -15.1% | nt | -6.4%
COC(=O)c1scc(-c2ccc(C)cc2)c1S(=O)(=O)N1CCN(c2ccc(OC)cc2)CC1 | nt | nt | -3.1% | nt | -0.1%
CC(C)c1ccccc1-n1c(SCC(=O)N2CCc3ccccc3C2)nc2ccccc2c1=O | 5.86µM* | 1.47µM* | nt | -5.2% | nt
COc1cccc(/C=N/NC(=O)c2ccc(-c3ccccc3)cc2)c1O | 7.38µM* | nt | 4.47µM* | 57.3% | ?
CCOc1ccc(NC(=O)c2cnc3sc(N4CCOCC4)nn3c2=O)cc1 | nt | nt | i | nt | -12.1%
O=C(Cn1c(O)c(/C=C2\C=Nc3ccccc32)sc1=O)N1CCOCC1 | -5.8% | -2.6% | i | -3.8% | -4.1%
C[C@]12c3[nH]c4cc(-c5ccco5)ccc4c3CCN1C(=O)[C@@H](CC(=O)NCC13CC4CC(CC(C4)C1)C3)C[C@@H]2C(=O)N1CCOCC1 | nt | nt | ? | ? | 10µM*
CN(CC(=O)Nc1ccc(Cl)c(Cl)c1)C(=O)C1CCCC1 | 5.22µM* | ? | nt | 7.3% | nt
COc1ccc(C(=O)c2sc(Nc3ccccc3)c(C(=O)Nc3ccc(OC)c(OC)c3)c2N)cc1 | ? | 13.1µM* | -29.9% | -6.9% | -22.4%
CNC(=O)/C(C#N)=C/c1cn(CC(=O)NCc2ccco2)c2ccccc12 | 11.9% | -1.2% | i | -4.3% | -5.8%
Cn1nc(-c2ccccc2F)c2cc(C(=O)NCc3cccc(Cl)c3)sc21 | nt | nt | -10.4% | nt | -3.3%
Cc1cc(C)n(-c2nc3ccccc3s2)n1 | 12.7% | 139.6% | nt | 13.3% | nt
Cc1ccc(-c2nc3c(C)cccn3c2Nc2ccccc2C)s1 | nt | nt | -15.1% | nt | -10.3%
SMILES | Pf growth 96h | Pf growth 48h | VACV mCherry inh | AMA1-RON2 inh | Vaccinia Venus
CC(=O)Nc1ccc(C2(c3ccc(NC(C)=O)cc3)NC(=O)c3ccccc32)cc1 | 46.4% | 1.31µM* | -15.0% | 11.6% | -8.7%
Cc1ccc(N(C)S(=O)(=O)c2cccc(C(=O)Nc3nc4ccccc4[nH]3)c2)cc1 | ? | 11.7µM* | -22.7% | 75.8% | ?
C(=N\Nc1nc2ccccc2[nH]1)/c1cccc2nccnc12 | ? | ? | ? | 16.7% | ?
O=C1C(=Cc2ccco2)C(=O)c2ccccc21 | 16.5µM* | 3.4% | -14.8% | 2.1% | 1.6%
CCOc1ccccc1CNC(=O)c1cc2oc3ccccc3c2n1CC | 1.17µM* | nt | -19.5% | -15.3% | 11.0%
COc1ccccc1Nc1cc(C)nc2nc(-c3ccccc3)nn12 | nt | nt | -14.1% | nt | -17.0%
CCC1CN(CCNC(=O)c2cc(C(C)C)nn2C)Cc2cc(OC)ccc2O1 (stereo not drawn) | nt | nt | -19.0% | nt | -18.9%
CCN(CC)S(=O)(=O)c1cccc(C(=O)NC2CCCCC2)c1 | 1.65µM* | 18.7% | -10.4% | 1.8% | -16.3%
COc1ccc(-n2c(SCC(N)=O)nc3sc4c(c3c2=O)CCN(C)C4)cc1 | 2.08µM* | ? | -8.6% | -9.2% | -1.9%
O=C(N/N=C/c1ccncc1)c1ccncc1 | nt | nt | -8.7% | 12.0% | -3.1%
